From PubChem BioAssay
TROY NFkB inh: inhibitors of TROY-driven NF-kB signaling, primary screen, Q293 LMP1-TROYcd cells, NF-kB luciferase, uHTS | AID 1347056, 2019 | hit rate 0.98% among 360,000 | inhibition, % at 10 µM | Q293 LMP1-TROYcd NF-kB luciferase reporter, 4 h;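 active = compounds whose plate-normalised and pattern-corrected inhibition of the luciferase reporter signal at the single screening dose is 50% or more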
Shn3 inh set2: reduction of Shn3 3'UTR firefly luciferase signal, primary screen, Schnurri-3 inhibitor project, cell-based, Clone20 osteoblasts, set 2; inhibition, % at 12.5 µM; hit rate 0.52% among 360,000; AID 588674, 2011; Clone20 osteoblast Shn3 3'UTR firefly luciferase, 24 h;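 active = mean inhibition of at least 75% with every replicate also reaching 75%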
MITF TRPM1 inh: inhibitors of MITF-dependent TRPM1 promoter reporter, primary screen, cell-based, SK-MEL-5, single point, luciferase. AID 488899, 2010. SK-MEL-5 TRPM1 promoter luciferase, 24 h. inhibition, % at 12.5 µM. hit rate 0.83% among 330,000;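 active = mean inhibition across replicates of 60% or more, whatever share of single replicates reaches that level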
HIF-2a inh: HIF-2a reporter inhibitors, primary screen, luminescence, 786-0 RCC cells | hit rate 0.72% among 360,000 | AID 624352, 2012 | inhibition, % at 18.8 µM | 786-0 RCC cells HIF-2a reporter, luciferase luminescence, overnight;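 active = inhibition of the luminescence signal of 40% or more relative to plate controls, in a single-dose primary screen at 18.75 µM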
EBV LMP1 NFkB: EBV LMP1-driven NF-kappaB luciferase reporter inhibitors, primary screen, cell-based, luminescence, single point | AID 504558, 2011 | LMP1-induced NF-kappaB luciferase reporter cells | hit rate 0.69% among 350,000 | inhibition, % at 12.5 µM; in the data active = inhibition above about 41%
TWEAK Fn14 block: inhibitors of TWEAK-Fn14 signaling, primary screen, luciferase reporter cells, uHTS. TWEAK-stimulated Fn14 reporter cells, luciferase luminescence, 8 h. inhibition, % at 10 µM. hit rate 2% among 360,000. AID 1159606, 2016; in the data active = inhibition above about 50%
A number is an active result; 0 = inactive; - = no result given; ! = not confirmed by another sample. This is a sample that favours compounds with a hit; in the whole collection about 3.4% have one here.

SMILES	TROY NFkB inh	Shn3 inh set2	MITF TRPM1 inh	HIF-2a inh	EBV LMP1 NFkB	TWEAK Fn14 block
Cc1cc(C)cc(N(CCC#N)C(=O)COC(=O)Cn2[nH]c(=O)c3ccccc3c2=O)c1	0	0	0	0	0	0
O=C(NC12CC3CC(CC(C3)C1)C2)c1ccc(-c2ccccc2Cl)o1	-	0	0	0	0	64
C/C(N)=C(/C#N)C(=O)CSc1nnc(-c2ccccc2Br)o1	0	0	0	0	0	73.5
COc1cc(OC)c2c(-c3cccc(-c4ccc(CO)cc4)c3)cc(=O)oc2c1	0	0	77	0	0	75
COc1ccc(NC(=O)Cc2nnc(SCC(=O)c3ccccc3)n2C)cc1	0	0	0	0	0	0
COc1ccc(NC(=O)/C(Cl)=C(/Cl)S(=O)Cc2ccccc2)cn1 (centres undefined)	63	97	104	94	83	98
COc1cc(C(C[N+](=O)[O-])c2c(N)n(C)c(=O)n(C)c2=O)ccc1O (centres undefined)	0	0	0	0	0	0
O=C(CC1C[C@H](C(=O)N2CCOCC2)[C@@]2(CCC3CCCC3)c3[nH]c4ccccc4c3CCN2C1=O)NCCc1ccccn1 (some centres undefined)	0	0	0	0	0	0
CCN1/C(=C/c2cc[n+](C)cc2)C=Cc2cc(C)ccc21	0	0	70	0	0	0
Cc1nc(C)c(C(=O)Nc2nc3c(C)cccc3s2)o1	0	0	0	0	0	70.2
Cc1c(C(=O)NCC2COc3ccccc3O2)oc2ccc(S(=O)(=O)N3CCOCC3)cc12 (centres undefined)	0	0	0	0	0	57
Cc1ccc(C)c(NC(=O)C2CC(=O)N(C3CCCCC3)C2)c1 (centres undefined)	0	0	0	0	0	0
Clc1cccc(Cc2c(-c3ccco3)nc3ccc(Cl)cn23)c1	0	0	-	0	-	64
COc1ccccc1OCC(=O)NNC(=O)C1CCN(c2ncnc3sc(C)c(C)c23)CC1	0	0	0	0	0	0
COc1cccc(-c2cn3nc(C)c(C)nc3n2)c1	0	0	0	0	0	0
CCOC(=O)Nc1ccc2c(c1)N(C(=O)CCN(CC)CC)c1ccccc1S2=O (centres undefined)	54	0	0	0	0	64
COc1ccc(CNC(=O)c2cn(Cc3ccc(OC(C)=O)cc3)c(=O)s2)cc1	0	0	-	0	-	0
O=[N+]([O-])c1ccc(Sc2cccc3cccnc23)cc1	0	0	0	0	0	0
O=c1cc(Cl)nc2ccccn12	0	0	0	0	71	0
O=S(=O)(Nc1ccc2c(c1)OCCO2)c1cccs1	74.0	0	0	0	0	89.8
CCOc1ccc(N(CC(=O)OC)S(=O)(=O)c2ccc3c(c2)n(C)c(=O)c(=O)n3C)cc1	0	0	-	0	0	80
O=C(N/N=C/c1cc([N+](=O)[O-])ccc1O)c1cccc2cc[nH]c12	0	0	74	0	0	0
CC(C)NCC(O)COc1cccc2ccccc12 (centres undefined)	0	0	0	0	51.8	0
COc1cc(NC(=O)CNc2cccc(S(=O)(=O)N3CCOCC3)c2)cc(OC)c1	77.7	0	0	0	0	0
COc1ccc(-c2nc(CN3CCC(C(=O)N4CCOCC4)CC3)c(C)o2)cc1C	0	0	0	0	65.8	0
SMILES	TROY NFkB inh	Shn3 inh set2	MITF TRPM1 inh	HIF-2a inh	EBV LMP1 NFkB	TWEAK Fn14 block
O=C(Oc1c(-c2ccccc2)oc2ccccc2c1=O)c1ccccc1	0	0	0	0	0	0
O=C(CN(c1cccc(C(F)(F)F)c1)S(=O)(=O)c1ccc(Cl)c([N+](=O)[O-])c1)NCc1ccccc1	0	0	0	0	0	0
CCc1ccc(C(=O)Cc2cc3cccc(OC)c3oc2=O)cc1	0	0	0	0	0	0
Cc1cccc(NC(=O)COC(=O)CN2C(=O)C3CCCCC3C2=O)c1C (centres undefined)	0	0	-	0	0	0
Cc1ccc(NC(=O)c2cc(=O)c3ccccc3o2)cc1S(=O)(=O)N1CCCCC1	56.9	0	0	0	0	0
Cc1sc(NC(=O)c2cccc([N+](=O)[O-])c2)c(C(N)=O)c1-c1ccc(C(C)(C)C)cc1	69	0	0	0	0	64
O=C(O)c1ccc(NC2=C(N3CCOCC3)C(=O)c3ccccc3C2=O)cc1	0	0	0	0	0	0
CCn1c(=N)c(C(=O)NC)cc2c(=O)n3cccc(C)c3nc21	0	0	0	0	0	0
O=C(CNC(=O)c1ccco1)OCC(=O)c1ccc(Br)cc1	0	0	0	0	0	0
O=c1c(Cl)c(Nc2cccc(Cl)c2)cnn1-c1nc2ccccc2s1	0	0	0	0	0	62
COc1ccc(-c2cn3nc4c(nc3n2)CCCC4)cc1	0	0	0	0	62.3	0
CC(=O)c1ccc(CCCCc2ccc(C(C)=O)cc2)cc1	0	0	0	0	0	0
Clc1nc(-c2cccnc2)nc2scc(-c3ccccc3)c12	0	0	0	0	0	0
O=C(CCl)Nc1cccc(Oc2ccccc2)c1	0	0	66.2	0	0	0
N#Cc1ccc(-c2ccc(OCC(O)Cn3nnc4ccccc43)cc2)cc1 (centres undefined)	52	0	0	0	0	0
O=C(O)CCS(=O)(=O)c1nc(-c2cccs2)cc(C(F)(F)F)n1	0	0	0	0	0	0
O=C(COc1coc(CN2CCCc3ccccc32)cc1=O)Nc1ccc([N+](=O)[O-])cc1	0	0	0	0	0	0
O=C(NNc1nc2ccc(Cl)cc2s1)c1cc(-c2cccs2)nc2ccccc12	0	0	0	0	0	58.1
COc1ccc(NC(=O)C[C@H]2C(=O)N(c3ccccc3)C[C@@H]2CSC)cc1	0	0	-	0	0	0
CC(C)Oc1cccc(C(=O)C2CCCN(C(=O)c3ccc4c(c3)OCO4)C2)c1 (centres undefined)	0	0	0	0	0	0
Cc1ccc(C)c(NC(=O)c2cc3ccccc3o2)c1	0	0	0	0	0	0
COc1cccc2c1OC1(C)CC2NC(=O)N1c1cccc(C(=O)Nc2ccc3c(c2)OCCO3)c1 (centres undefined)	0	-	0	0	0	83
CC(C)c1nnc(NC(=O)CCCC(=O)O)s1	-	0	0	0	0	76
Cc1cc(C)nc(Sc2ccc([N+](=O)[O-])cc2[N+](=O)[O-])n1	0	0	0	0	0	58
CC(C)(C)OC(=O)N1CCC(NC(=O)c2nc[nH]c2C(=O)NCc2ccccc2)CC1	0	0	0	0	0	0
Cc1ccccc1OCC1Cc2c(nc(N)c(C#N)c2N)O1 (centres undefined)	-	0	0	0	0	58.2
Clc1ccccc1-c1nc2ccccc2c2nc3ccccc3n12	57	0	0	0	0	0
O=C1Nc2ccccc2N(O)N1c1ccc(Cl)cc1	0	0	0	0	0	0
Nc1ccc(O)c(-c2nc3ccccc3s2)c1	0	0	0	0	0	0
O=C(NCc1ccccn1)C1CCN(S(=O)(=O)c2ccccc2)CC1	-	0	0	0	0	88
